# Compounds with a hit are over-represented: about 3.2% of the library has one in this group of screens.
# Tau fluor cs = counter-screen for tau fibril formation inhibitors; AID 1463; actives 0.93% (n = 280,000); tau K18 P301L Alexa594 fluorescence, heparin fibrillization; Potency, µM (series often up to 57.7 µM), inactives show at the top dose activity change, negative = decrease; further: potency means the concentration at half of the fitted maximal effect; on the % scale 0 is the no-effect control and ±100 the full control effect; nearly all actives have a fitted effect of over 55% in size
#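 Human K18 P301L tau (15 uM unlabeled plus 0.24 uM Alexa 594-labeled, final) in 100 mM sodium acetate pH 7 was mixed with compound and 20 uM heparin and incubated 6 hr at 37 C.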
# CBFb RUNX1 block = blocks binding between human CBF-beta and RUNX1; AlphaScreen CBFb-His/RUNX1-biotin binding, biochemical; Q01196+Q13951; AID 1477; 230,000 tested, under 10 active; Potency, µM (titrated, usually from 59.8 µM), for inactives: at the highest dose activity, negative = inhibition, hits mostly inhibitors; further: % of control where 0% means no effect
# Target sequence (Q01196 whole entry, looked up): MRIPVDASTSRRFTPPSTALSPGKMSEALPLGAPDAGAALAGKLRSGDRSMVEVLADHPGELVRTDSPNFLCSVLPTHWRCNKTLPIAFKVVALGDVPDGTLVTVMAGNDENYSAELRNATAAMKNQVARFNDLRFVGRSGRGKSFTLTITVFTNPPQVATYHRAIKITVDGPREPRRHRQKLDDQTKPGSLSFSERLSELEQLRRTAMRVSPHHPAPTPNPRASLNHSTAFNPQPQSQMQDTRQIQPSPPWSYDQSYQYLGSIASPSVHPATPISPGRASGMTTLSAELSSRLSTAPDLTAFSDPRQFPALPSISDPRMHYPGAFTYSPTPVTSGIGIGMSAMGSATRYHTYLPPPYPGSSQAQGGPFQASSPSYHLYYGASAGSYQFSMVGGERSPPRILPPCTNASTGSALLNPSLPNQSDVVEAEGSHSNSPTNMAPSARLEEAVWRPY
# Target sequence (Q13951 whole entry, looked up): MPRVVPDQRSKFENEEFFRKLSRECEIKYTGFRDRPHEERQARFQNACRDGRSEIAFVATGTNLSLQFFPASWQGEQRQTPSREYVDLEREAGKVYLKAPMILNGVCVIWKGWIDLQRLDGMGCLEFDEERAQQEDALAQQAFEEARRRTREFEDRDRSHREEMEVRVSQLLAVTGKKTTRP
#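 CBFb-His/RUNX1-biotin, 30 nM each, preincubated 20 min RT; compound 15 min RT; Ni + streptavidin beads 50 ng each, 90 min RT; AlphaScreen read.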
# LMNA splice mod = LMNA splicing modulation. HeLa LMNA splicing GFP/RFP minigene ratio, 48 h. Potency, µM (doses to about 46.1 µM), for inactives: at the top dose ratio change, negative = inhibition, usual class: inhibitors. actives 0.01% (n = 200,000). AID 1487; active means well fitted inhibition curve with a large enough effect in the signal ratio, with a control signal flat, not every such curve was filed as active; inconclusive means small, poorly fitted or top-dose-only effect, or effect the other way, or a change in a side signal; the % refers to the signal ratio; further: potency means the concentration at half of the fitted maximal effect; on the % scale 0 is the no-effect control and ±100 the full control effect
#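 Read-out is the ratio of GFP to DsRed2 object intensity, acquired by 488 nm laser-scanning cytometry on HeLa lamin A-EGFP minigene reporter cells. Compound incubation 48 hrs at 37 °C in Opti-MEM with 2% FBS; DMSO 0.5% final.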
# Tau ThT inhib = blocks human tau fibril formation measured by thioflavin T. P10636. recombinant tau K18 P301L, heparin-induced fibrillization, ThT fluorescence. Potency, µM (highest dose often 57.4 µM), without a hit: top-dose activity, negative = inhibition, most hits filed as inhibitors. actives 2.1% (n = 270,000). AID 1460; further: potency means the concentration at half of the fitted maximal effect; on the % scale 0 is the no-effect control and ±100 the full control effect; nearly all actives have a fitted effect of over 55% in size
#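 Using a mix of unlabeled (15 uM) and Alexa 594-labeled (0.24 uM) tau K18 P301L, heparin-triggered fibrillization over 6 hr at 37 C was scored by ThT fluorescence.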
# Tau fibril FP = tau fibrillization inhibition (FP); P10636; K18 P301L tau heparin fibrillization, Alexa594 FP, 6 h; Potency, µM (series often up to 57.7 µM), without a hit: at the highest dose activity, negative = inhibition, actives largely listed as inhibitors; actives 0.39% (n = 280,000); AID 1468; further: potency means the concentration at half of the fitted maximal effect; on the % scale 0 is the no-effect control and ±100 the full control effect; nearly all actives have a fitted effect of over 55% in size
#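 Human K18 P301L fragment (15 uM unlabeled plus 0.24 uM Alexa 594-labeled) in 100 mM sodium acetate pH 7 with compound, aggregation induced by 20 uM heparin for 6 hr at 37 C. ThT (30 uM) added for 1 hr, then Alexa 594 FP read.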
# KDM4E inh = blocks human JMJD2E demethylase activity | actives 1.6% (n = 230,000) | Potency, µM (top dose mostly 57.1 µM), inactives show at the highest dose activity change, negative = inhibition, hits mostly inhibitors | JMJD2E catalytic domain, FDH-coupled NADH fluorescence (FDH is formaldehyde dehydrogenase) | B2RXH2; active means well fitted inhibition curve with a large enough effect, not every such curve was filed as active; inconclusive means small, poorly fitted or top-dose-only effect, or another doubt; inactive means no such curve, though single readings can be large or run the other way;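 further: potency means the concentration at half of the fitted maximal effect; 0% = wells with enzyme and -100% = buffer wells without enzyme; nearly all actives have a fitted effect of over 50% in size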
# Starred values were filed as active, the others as inactive; ? = inconclusive; · = no result given; [ ] = dose if it differs, or a comment. Unless noted, the call rests on the fitted dose curve; in most records, active means well fitted curve in the direction sought with a large enough effect; inconclusive means small, poorly fitted or top-dose-only effect, or another doubt; inactive means no such curve, though single readings can be large; an effect the other way counts as inactive or inconclusive.
SMILES,Tau fluor cs,CBFb RUNX1 block,LMNA splice mod,Tau ThT inhib,Tau fibril FP,KDM4E inh
CCN(CC)S(=O)(=O)c1cc(C)ccc1NC(=S)Nc1cccnc1,?,1.6%,·,7.9%,31.6µM*,?
CCCOc1ccc(/C=C2\SC(=S)N(CC3CCCO3)C2=O)cc1 (stereo unspecified),-10.2%,-1.7%,?,?,-5.0%,11.8%
c1cc(CNc2ccc(N3CCOCC3)cc2)ccn1,?,-20.0%,9.9%,22.4µM*,?,?
CCOC(=O)c1c(NC(=O)C2CC2)sc(C)c1CC,-21.5%,5.3%,5.8%,28.2µM*,?,0.1%
Cc1cccc[n+]1C1C(c2ccccc2)C(C#N)=C(C(=C=[N-])C#N)NC1(O)C1CC1 (stereo unspecified),?,-2.9%,-6.6%,17.8µM*,?,?
COc1ccc(NC(=O)c2c(NCc3sccc3C)sc3c2CCCCC3)c(OC)c1,?,·,?,28.2µM*,?,·
COc1ccc(OC)c(/C=c2\sc3nc(-c4cccs4)nn3c2=O)c1,-19.6%,6.4%,-4.8%,?,?,?
N#CC1=C2SCC(O)(c3ccccc3)N2C(=O)CC1c1cccs1 (stereo unspecified),-10.5%,-13.0%,?,2.5%,0.9%,8.6%
COc1ccc(-c2[nH]c(-c3cc(OC)c4c(c3)OCO4)nc2-c2ccccc2)cc1,12.6µM*[quencher],?,?,?,?,?
COc1cccc(CNC(=O)c2cnc3c(-c4ccc(F)cc4)c(C)nn3c2C)c1,7.6%,·,11.3%[46 µM],11.6%,2.7%,·
COc1ccc(-c2nsc(SCC(=O)Nc3ccc4c(c3)OCO4)n2)cc1,4.7%,-14.2%,-8.2%,5.6%,-8.4%,-4.3%
CC(c1ccccc1)C1C(C#N)=C(N)SC(N)=C1C#N (stereo unspecified),-9.1%,1.4%,1.9%,?,-4.6%,?
Cc1cccc(N=Cc2cc(Br)cc(Cl)c2O)c1,-8.7%,2.5%,3.6%[9.22 µM],14.1µM*,-14.0%,-4.9%
COc1cc(O)c2c(=O)c3c(OC)c(O)ccc3oc2c1,?,0.1%[2.36 µM],?,12.6µM*,8.1%,?
CC(=O)c1c(C)[nH]c(C(=O)Nc2cccc(S(=O)(=O)N(C)c3ccccc3)c2)c1C,14.1µM*[quencher],-24.4%,·,-16.5%,28.2µM*,?
CCOC(=O)c1c(C)[nH]c(C=Nc2ccc(OC)cc2)c1O,-25.4%,-7.0%,-9.7%,?,8.2%,-15.3%
CCc1nn(CC(=O)NCCc2ccc(Cl)cc2)c(=O)c2cc3c(OC)cccc3n12,-4.1%,·,·,?,-9.0%,·
Oc1c(C(c2ccccc2Cl)N2CCC(O)CC2)sc2nc(-c3ccco3)nn12 (stereo unspecified),-5.2%,·,?,-5.6%,-8.8%,·
CCCCOc1[nH]c2nc(-c3ccco3)n(Cc3ccco3)c(=N)c2c1C#N,?,?,-10.4%,22.4µM*,-11.1%,?
COC(=O)c1cc(N=Nc2sc(N)nc2C)cc(C(=O)OC)c1,?,-25.8%,·,15.8µM*,8.8%,-17.7%
COc1ccc(/C=N/NC(=O)c2ccc(CN3C(=O)c4cccc5cccc3c45)cc2)cc1O,?,25.2%,·,?,4.2%,?
CCN(CC)c1ccc(/C=N/NS(=O)(=O)c2ccc(C)c([N+](=O)[O-])c2)cc1,?,1.0%,-6.8%,?,-2.8%,-4.5%
Cc1ncoc1C(=O)Nc1ncc([N+](=O)[O-])s1,-20.2%,-8.6%,?,25.1µM*,?,-14.7%
CCN(CC)CCC[C@H](C)Nc1c2ccc(Cl)cc2nc2ccc(OC)cc12,·,13.1%[21.7 µM],?,·,·,?
Fc1ccc(-c2csc(NC3=NCCC3)n2)cc1,-0.2%,-5.7%,16.3%[46 µM],-1.9%,2.7%,-2.4%

# Screens from PubChem BioAssay.
